The values below come from PubChem BioAssay AID1851 (National Center for Advancing Translational Sciences (NCATS), 2009).

The whole screen tested about 16,000 compounds, of which about 5,700 (36%) were called active. About 24% were inconclusive and are not listed. Some of the results follow. A number with no mark means an inactive call. Calls come from the whole dose curve; as a rule, active = well fitted curve in the direction sought with a large enough effect; inconclusive = small, poorly fitted or top-dose-only effect, or effect the other way; inactive = no such curve, though single readings can be large or run the other way.
% is set by controls: 0 for no effect and ±100 for the full control effect.

The target in the test is Cytochrome P450 1A2 (Homo sapiens) (UniProt P05177). The test is described as follows: Cytochrome panel assay with activity outcomes. The conditions noted are these: recombinant CYP, pro-luciferin dealkylation, luminescence, p450-cyp1a2; series mostly up to 57.1 µM.
Cytochrome P450 1A2 (Homo sapiens), sequence (P05177 whole entry, looked up): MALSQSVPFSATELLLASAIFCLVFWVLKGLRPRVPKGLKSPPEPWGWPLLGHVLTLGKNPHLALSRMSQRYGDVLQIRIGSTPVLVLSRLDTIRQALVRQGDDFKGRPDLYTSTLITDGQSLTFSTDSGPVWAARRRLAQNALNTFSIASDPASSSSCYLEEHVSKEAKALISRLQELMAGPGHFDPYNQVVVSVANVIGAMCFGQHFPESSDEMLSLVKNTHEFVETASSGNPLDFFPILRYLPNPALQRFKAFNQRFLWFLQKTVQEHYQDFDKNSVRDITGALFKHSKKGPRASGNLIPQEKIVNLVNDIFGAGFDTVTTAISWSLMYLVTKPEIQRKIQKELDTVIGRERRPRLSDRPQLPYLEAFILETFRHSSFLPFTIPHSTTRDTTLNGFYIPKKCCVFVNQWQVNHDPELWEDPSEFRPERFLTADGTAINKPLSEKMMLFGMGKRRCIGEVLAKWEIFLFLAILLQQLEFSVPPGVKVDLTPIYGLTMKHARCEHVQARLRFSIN
What is called AC50 is the concentration giving half of the maximal activity seen. As for `Clc1ccc(/C=N/Nc2nnc(-c3ncc[nH]3)c3ccccc23)cc1`, the AC50 is 0.2 µM (active).

In the case of `Nc1ccn([C@@H]2CC[C@H](CO)O2)c(=O)n1`, the AC50 result was “inactive”.

With `COc1cccc(NC(=O)CSc2nnc(CN3CCOCC3)n2C)c1`, the AC50 entry is “inactive”.

With `CNc1cc(-c2c(C)noc2C)ncn1`, the AC50 is 5.01 µM (active).

Turning to `C/C(CCN1CCc2nc(-c3ccccc3)c(-c3ccccc3)cc2C1)=N\OC[C@@H](O)[C@@H]1O[C@@H]2OC(C)(C)O[C@@H]2[C@H]1O`, the activity, negative = inhibition was -5.51% [at 11.4 µM].

In the case of `O=C(c1ccccc1)[C@H](Nc1ccc2ccccc2c1)c1ccccc1`, the AC50 is 0.794 µM (active).

For the molecule `Cc1ccc(NC(=O)CSCC(=O)Nc2ccc(N3CCOCC3)c(Cl)c2)cc1`, the AC50 entry is “inactive”.

Consider `COc1ccccc1CNc1ccnc(-c2ccoc2)n1`, for which the AC50 is 1.58 µM (active).

As for `Cc1ccc(/C(N)=N/OC(=O)Cc2cccs2)cc1`, the concentration at half-maximal activity (AC50) is 15.8 µM (active).

Take `Oc1ccc2ccccc2c1C=NCc1c(O)ccc2ccccc12`: the AC50 is 1.58 µM (active).

For `CC(=O)Oc1cc(C(F)(F)F)ccc1C(=O)O`, the activity, negative = inhibition was -7.55% [at 25.6 µM].

As for `Cc1cccc(N/C(N)=N/c2nc(C)cc(C)n2)c1`, the AC50 is 12.6 µM (active).

On to `CCOC(=O)Cc1csc(NS(=O)(=O)c2ccccc2)n1`, for which the AC50 entry is “inactive”.

Regarding `O=C(CCCN1CC=C(n2c(=O)[nH]c3ccccc32)CC1)c1ccc(F)cc1`, the AC50 entry was “inactive”.

For `O=C(CNCCO)N1CCc2ccccc21`, the AC50 result is “inactive”.

In the case of `CC(C)(C)OC(=O)N1CCCC1C(=O)NCCc1ccccc1` (centres undefined), the AC50 result was “inactive”.

For `CC(=O)Nc1ccc(N2CCCCC2)cc1`, the AC50 is 14.1 µM (active).

Take `Cc1ccc(OCC(=O)NNC(=O)C2CCN(c3ncccn3)CC2)cc1`: the AC50 entry was “inactive”.

For the molecule `Cc1ccccc1C(=O)c1c[nH]c(C(=O)NCc2cccs2)c1`, the AC50 was 10 µM (active).

As for `CCn1cc(C(=O)NCC(=O)OC)c2cc(OC)c(OC)cc2c1=O`, the AC50 entry was “inactive”.

With `O=C(O)Cn1ccnc1[N+](=O)[O-]`, the activity, negative = inhibition was -3.98% [at 11.4 µM].

As for `CC1=C(C(N)=O)C(c2ccccc2)n2nc(-c3ccncc3)nc2N1` (centres undefined), the AC50 was 14.1 µM (active).

On to `Cc1ccc(SCCCn2cnc3ccccc3c2=O)cc1`, for which the AC50 is 3.16 µM (active).

As to `CCN1CCc2nc(N)oc2CC1`, the AC50 result was “inactive”.

`COc1cc2nc(SCc3ccc(Cl)cc3Cl)n(Cc3cccs3)c(=N)c2cc1OC`: the AC50 was 5.01 µM (active).

Consider `O=C(Nc1cc(C(F)(F)F)ccc1-n1cncn1)c1ccc(Br)cc1`, for which the AC50 is 0.562 µM (active).

As for `O=[N+]([O-])c1cc(Cl)cc2c1nc(NCCO)c1ccccc12`, the concentration at half-maximal activity (AC50) is 0.02 µM (active).

As to `O=C1c2ccccc2CC[C@H]1CNCCc1ccc(O)cc1`, the AC50 is 20 µM (active).

`CCCCOC(=O)NS(=O)(=O)c1sc(CC(C)C)cc1-c1ccc(Cn2c(CC)nc3c(C)cc(C)nc32)cc1`: the AC50 is 31.6 µM (active).

Take `O=C(Nc1nnc(C2CC2)s1)c1ccncc1`: the half-maximal activity concentration (AC50) was 12.6 µM (active).

As for `O=C(N/N=C/c1ccc([N+](=O)[O-])o1)c1cc(-c2ccncc2)nc2ccccc12`, the half-maximal activity concentration (AC50) is 15.8 µM (active).

In the case of `Cc1ccc(N(Cc2ccc([N+](=O)[O-])cc2)C(=O)c2ccco2)cc1`, the AC50 was 12.6 µM (active).

Take `Cc1cc(C)cc(N(C(=O)c2ccccn2)C(C(=O)NC2CCCCC2)c2cccs2)c1` (centres undefined): the AC50 entry was “inactive”.

As to `COC(=O)[C@@H]1C[C@H]1[C@@H](NC(=O)c1cc(C)on1)c1ccccc1`, the AC50 is 20 µM (active).

Take `CC(C)NC(=O)N1CCCC2(CCN(C(=O)c3cccc(F)c3)CC2)C1`: the AC50 result was “inactive”.

As to `CS(=O)(=O)N(CC(=O)O)Cc1ccccc1`, the activity, negative = inhibition is 4.38% [at 11.4 µM].

Take `COc1ccc(NC(=O)N2CCCC3(CCNCC3)C2)cc1`: the AC50 entry was “inactive”.

`C[C@@H](C(=O)Nc1ccc2ccccc2c1)[C@@H]1C[C@@]1(C)[C@@H](NC(=O)Oc1ccc(F)cc1)c1ccccc1`: the AC50 result was “inactive”.

Consider `N/N=C1/c2ccccc2N[C@H]1OC(=O)Nc1cccc(Cl)c1`, for which the AC50 was 0.794 µM (active).

Regarding `Cc1cc([N+](=O)[O-])ccc1NCc1ccccc1`, the AC50 was 2.82 µM (active).

As to `CCOc1cc(CNCCc2ccc(S(N)(=O)=O)cc2)ccc1OCc1ccc(Cl)cc1`, the AC50 result was “inactive”.

As to `CCc1nc(SCC(=O)c2ccc(Cl)s2)c2oc3ccccc3c2n1`, the AC50 was 0.251 µM (active).

Regarding `Cc1ccc(CCN2CC(C(=O)NCCN3CCCCCC3)CC2=O)cc1` (centres undefined), the AC50 result is “inactive”.

Regarding `Cc1noc(N)c1C(=O)Nc1ccc(F)cc1`, the AC50 was 8.91 µM (active).

Take `Cc1c(Cl)c([N+](=O)[O-])nn1Cc1ccc(C(=O)N/N=C\c2cccc(Br)c2)o1`: the AC50 was 3.16 µM (active).

For the molecule `O=C1CCCC=C1[C@H](CCc1ccccc1)OC(=O)c1ccc(Br)cc1`, the activity, negative = inhibition was -1.62% [at 11.4 µM].

As to `O=C(NC1CCCC1)C(c1ccc(F)cc1)N(Cc1ccc(F)cc1)C(=O)c1ccn[nH]1` (centres undefined), the AC50 entry was “inactive”.

As to `COC(=O)[C@@]1(Cc2ccccc2)[C@H]2c3cc(C(=O)N4CCCC4)n(Cc4ccc(C(F)(F)F)nc4)c3C[C@H]2CN1C(=O)c1ccccc1`, the AC50 result is “inactive”.

For `CC(=O)N[C@@H](C(=O)O)C(C)(C)SN=O`, the AC50 result was “inactive”.

For the molecule `COC(=O)c1c(-c2cc(OC)c(OC)c(OC)c2)c2ccnc(OCc3ncccn3)c2c(=O)n1Cc1ccnc(C)c1`, the AC50 result was “inactive”.

For the molecule `O=C(O)CCCCCn1c(SCC(=O)N2CCCC2)nc2ccsc2c1=O`, the AC50 entry is “inactive”.

On to `COc1ccc2c(c1OC)C(=O)OC2Nc1ncccc1C` (centres undefined), for which the AC50 result is “inactive”.

For the molecule `COc1ccc(C(=O)N2CCC3(CCCN(CC(C)C)C3)CC2)cc1`, the AC50 entry was “inactive”.

For `Cc1cc(N2CCOCC2)ncc1[N+](=O)[O-]`, the concentration at half-maximal activity (AC50) is 10 µM (active).

Consider `CCCc1nnc(SCC(=O)O)n1/N=C/c1ccc2c(c1)OCO2`, for which the AC50 was 15.8 µM (active).

With `CC(=O)OC[C@@H]1O[C@H](CCO/N=C(\C)CCN2CCc3nc(-c4ccccc4)c(-c4ccccc4)cc3C2)C=C[C@@H]1OC(C)=O`, the activity, negative = inhibition was 1.24% [at 11.4 µM].

For `Cc1ccc(C(=O)COC(=O)CNC(=O)C(c2ccccc2)c2ccccc2)cc1[N+](=O)[O-]`, the AC50 entry was “inactive”.

As for `COCC(=O)N1CCC2(CC1)CCN(C(c1ccccc1)c1ccccc1)CC2`, the AC50 result is “inactive”.

Regarding `O=c1[nH][nH]c(C(F)(F)F)c1C=Nc1cccc(Cl)c1`, the AC50 is 12.6 µM (active).

Turning to `O=C(O)/C=C/C(=O)Nc1ccc(F)cc1F`, the AC50 result was “inactive”.

In the case of `NC(=S)Nc1cccc2cccnc12`, the half-maximal activity concentration (AC50) is 12.6 µM (active).

On to `COc1ccc2[nH]cc(CCNc3ccnc(-c4cccnc4)n3)c2c1`, for which the AC50 was 0.251 µM (active).

On to `S=c1nc[nH]c2c1ncn2Cc1ccco1`, for which the activity, negative = inhibition was -16.3% [at 11.4 µM].

On to `c1cn(-c2ccnc(-c3ccc4c(c3)OCO4)n2)cn1`, for which the half-maximal activity concentration (AC50) was 0.0251 µM (active).

`O=C(CCCN1C(=O)C2C3C=CC(C3)C2C1=O)N1CCN(c2ccccc2)CC1` (centres undefined): the AC50 entry is “inactive”.

In the case of `COc1ccc(NC(=O)c2cccs2)c([N+](=O)[O-])c1`, the AC50 is 3.16 µM (active).

Turning to `CCCCn1nc2cc(C(=O)NCC3CC3)ccc2c1OCC`, the AC50 result was “inactive”.

In the case of `COc1ccc(C(=O)N2CCC3(CCCN(Cc4ccncc4)C3)CC2)cc1`, the AC50 result is “inactive”.

`Nc1ccc(S(=O)(=O)NC(=O)c2ccccc2)cc1`: the AC50 result was “inactive”.

With `COc1cccc(=O)c2c(C)n(-c3cc(C)cc(C)c3)c(C)c12`, the AC50 was 10 µM (active).

Take `Cc1cccc(NC(=S)Nc2ccc(Br)cc2)c1`: the AC50 is 3.55 µM (active).

Turning to `CCCCSc1nnc(-c2cc3c(C(F)(F)F)nn(C)c3s2)n1C`, the AC50 was 14.1 µM (active).

Consider `COC(=O)/C=C\CCc1coc(/C=C\CNC(=O)OC)n1`, for which the activity, negative = inhibition was 2.69% [at 11.4 µM].

As for `CCn1c2ccccc2c2cc(N=C3SC(CC(=O)Nc4ccccc4OC)C(=O)N3C)ccc21` (centres undefined), the AC50 result was “inactive”.

Consider `Cc1cccc(NC(=S)NNC(=O)CC(C)O)c1C` (centres undefined), for which the AC50 entry was “inactive”.

In the case of `C=C(C)c1cccc(C(C)(C)NC(=O)Nc2cc(C)ccc2OC)c1`, the AC50 is 11.2 µM (active).

As to `COC(=O)[C@@H]1O[C@@H](c2c(OC)c(OC)c(C)c(OC)c2OC)[C@H](C)[C@@H](O)[C@@H]1C`, the activity, negative = inhibition was -4.49% [at 11.4 µM].

On to `CN(C)CCO[C@@H](c1ccc(Cl)cc1)c1ccccn1`, for which the activity, negative = inhibition was -0.205% [at 25.6 µM].

With `Cc1ccc(/C=C2\SC(=S)N(CCCC(=O)Nc3ccccn3)C2=O)cc1`, the AC50 is 10 µM (active).

On to `C#CCN(C)Cc1ccccc1`, for which the AC50 entry was “inactive”.

On to `COCCCN1C(=O)C(=O)/C(=C(/O)c2ccc(OC)cc2C)C1c1cccnc1` (centres undefined), for which the AC50 entry is “inactive”.

For the molecule `CC[C@H]1C2=C3C(CC[C@H]4C(OCc5ccc(F)cc5C(F)(F)F)OC[C@](C)([C@@H]34)N(C(=O)OC(C)(C)C)C2)C2COC(=O)OCC21` (some centres undefined), the AC50 result was “inactive”.

On to `Cn1c(=O)c(-c2ccccc2)nc2cnc(N3CCNCC3)nc21`, for which the AC50 was 12.6 µM (active).

With `CN(C)CCn1c(CO)nc2c1c(=O)n(C)c(=O)n2C`, the activity, negative = inhibition is -6.02% [at 11.4 µM].

Regarding `Cc1scc2c1N(C(=O)CN1CCN(C)CC1)c1ccccc1NC2=O`, the AC50 result is “inactive”.

On to `Cc1ccc2nc(-c3ccccc3)cc(C(=O)NCCCn3ccnc3)c2c1`, for which the concentration at half-maximal activity (AC50) was 2.82 µM (active).

Regarding `O=C(c1cc(C(F)(F)F)cc(C(F)(F)F)c1)N1CCC2(CCCN(Cc3nccs3)C2)CC1`, the AC50 entry is “inactive”.

With `C(=N\N(c1ccccc1)c1ccccc1)/c1ccc2c(c1)OCO2`, the AC50 is 2 µM (active).

As for `COC(=O)N1CCC2(CCN(Cc3ccccc3OC)CC2)CC1`, the AC50 entry was “inactive”.

For `O=c1c(CCc2ccccc2)nc2cncnc2n1Cc1ccc(F)cc1`, the AC50 is 10 µM (active).

`Cn1nc(-c2ccccc2)c(C(=O)Nc2ccc(Cl)cc2)c1Cl`: the AC50 is 1.26 µM (active).

For `COC(=O)C1=C(CSc2nncn2C)NC(=O)NC1c1ccc(F)cc1` (centres undefined), the AC50 entry was “inactive”.

On to `Cc1ccc(Sc2cc(Cl)nc(N)n2)cc1`, for which the AC50 result is “inactive”.

Take `C[C@]1(C2CCCC2)Cc2cc(OCC(=O)O)c(Cl)c(Cl)c2C1=O`: the AC50 entry was “inactive”.

Consider `O=C(c1cc(C(F)(F)F)cc(C(F)(F)F)c1)N1CCC[C@@]2(CCN(c3ncccn3)C2)C1`, for which the AC50 entry is “inactive”.

On to `CS(=O)(=O)N1CCC2(CCN(C(=O)Nc3cccc(C#N)c3)CC2)CC1`, for which the AC50 entry is “inactive”.

In the case of `C[N+](C)(C)CCOC(N)=O`, the AC50 entry is “inactive”.

In the case of `CCCNC(=O)c1c(C)cc(=O)oc1C`, the AC50 was 11.2 µM (active).

Regarding `Cc1ccc(S(=O)(=O)N(Cc2ccccc2)c2ccccc2C(=O)NCc2ccco2)cc1`, the AC50 result was “inactive”.
